This is one part of a sample in which hits are shown more often than they occur.
CHX counter = Cycloheximide Counterscreen for Small Molecule Inhibitors of Shiga Toxin. cell reporter, cycloheximide protein synthesis inhibition counterscreen. max response, %. 300,000 tested, 12% active; in the data active = max response mostly above about 13%, no sharp cut-off; inactive = mostly below about 14%; also: read at 38.3 µM for the half of the compounds with a filed dose; 0% is about no effect
AmpC no deterg = qHTS Inhibitors of AmpC Beta-Lactamase (assay without detergent); P00811; AmpC nitrocefin hydrolysis, absorbance 480 nm, 0.0001% Triton; Potency, µM (series often up to 57.1 µM), for inactives: top-dose activity change, negative = inhibition, actives largely listed as inhibitors; 330,000 tested, 0.52% active;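 also: potency is read from the fitted curve at half-maximal effect; plate controls were no compound for no effect and no enzyme for full effect; nearly all actives have a fitted effect of over 20% in size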
Target sequence (P00811 whole entry, looked up): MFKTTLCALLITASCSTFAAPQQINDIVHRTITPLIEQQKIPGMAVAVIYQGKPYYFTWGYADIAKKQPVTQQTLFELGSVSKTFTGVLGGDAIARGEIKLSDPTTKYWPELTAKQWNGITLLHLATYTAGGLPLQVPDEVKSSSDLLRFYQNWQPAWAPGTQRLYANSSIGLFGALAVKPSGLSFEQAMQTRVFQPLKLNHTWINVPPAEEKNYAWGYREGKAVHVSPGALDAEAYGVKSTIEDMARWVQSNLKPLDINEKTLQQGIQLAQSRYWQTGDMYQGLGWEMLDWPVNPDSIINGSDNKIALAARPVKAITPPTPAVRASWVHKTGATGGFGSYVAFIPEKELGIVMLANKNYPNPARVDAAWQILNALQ
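AmpC (5.3 nM in the dispensed reagent) in 20 mM phosphate pH 7.0 with 0.01% (detergent screen) or 0.0001% Triton X-100 was preincubated with compounds for 15 min at room temperature. Nitrocefin was then added from an 800 uM solution, and hydrolysis was followed at 480 nm.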
Shiga toxin inh = A qHTS for Small Molecule Inhibitors of Shiga Toxin; AID 2315, 2010; 290,000 tested, 9.2% active; inhibition, % at 38.7 µM; Vero cells, Shiga toxin protein synthesis inhibition reporter; in the data active = inhibition mostly above about 28%, no sharp cut-off; inactive = mostly below about 43%; also: 0% is about no effect
AmpC inh detg = qHTS Inhibitors of AmpC Beta-Lactamase (assay with detergent). P00811. AmpC hydrolysis of nitrocefin, absorbance 480 nm, 0.01% Triton. Potency, µM (titrated, usually from 114 µM), for the others: top-dose activity change, negative = inhibition, most hits filed as inhibitors. 370,000 tested, 0.041% active;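 also: potency is read from the fitted curve at half-maximal effect; 0% = no-compound wells and -100% = no-enzyme wells; nearly all actives have a fitted effect of over 25% in size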
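20 mM phosphate pH 7.0 + 0.01% (detergent screen) or 0.0001% Triton X-100; 5.3 nM AmpC reagent; cpd preinc 15 min RT; nitrocefin (800 uM stock) to start; A480 q20 s × 4 min; Activity was normalised to no-enzyme and no-compound control wells.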
NS1 inh = qHTS Assay for Inhibitors of Influenza NS1 Protein Function | Potency, µM (highest dose often 46.1 µM), inactives show top-dose activity, positive = more growth | 270,000 tested, 0.4% active; calls by dose curve; also: potency is read from the fitted curve at half-maximal effect; actives are rising curves; nearly all actives have a fitted effect of over 50% in size
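Recovery from NS1-induced slow growth read by OD600 in budding yeast switched to galactose assay medium (pH 6.0, -URA) at 1:100 dilution. Compound 23 nl per well; the matching strain lacking NS1 serves as control.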
Starred values were filed as active, the others as inactive; ? = inconclusive; · = no result shown; + = active, no number; [ ] = another dose, or the depositor's remark. Unless noted, calls follow the shape of the dose curve; as a rule, active = well fitted curve in the direction sought with a large enough effect; inconclusive = small, poorly fitted or top-dose-only effect, or another doubt; inactive = no such curve, though single readings can be large; an effect the other way counts as inactive or inconclusive.

SMILES	CHX counter	AmpC no deterg	Shiga toxin inh	AmpC inh detg	NS1 inh
C=CCNC(=O)C1CC1(c1ccccc1)c1ccccc1 (stereo not drawn)	4	-5%	7	10%	-2%
Cc1[nH]n2c(=O)c3c(nc2c1-c1ccc(F)cc1)CCCC3	6	-9%	14	4%	5%
Cc1cccc(C(=O)OCC(=O)N2CCCCCC2)c1C	·	-18%	·	·	·
CCc1ccc(C(=O)Nc2cc3c(cc2Cl)OCCCO3)cc1	60*	8%	84*	-3%	8%
CC(=O)c1ccc(NC(=O)Nc2ccncc2)cc1	28*	-19%[2.29 µM]	57*	6%	5%
CC(=NNC(=O)c1cc(C)oc1C)c1ccc(Br)s1	·	-8%	·	·	·
CC(=O)c1ccc(N2Cc3ccccc3/C2=N\C(=O)Nc2ccc(Cl)cc2)cc1	43*	-16%	33*	?	?
NC(=O)C1CCN(C(=O)Nc2csc3ccccc23)CC1	1	-7%	-6	-2%	7%
O=C(CC1Nc2ccccc2NC1=O)NCCc1ccccc1 (stereo not drawn)	-1	-16%	-2	-3%	-15%
Cc1ccccc1CNC(=O)c1cc(COc2ccc(F)cc2F)on1	-2	-17%	-2	-2%	-6%
CCC(=O)N1CCc2cc(S(=O)(=O)NCCC(=O)NCc3ccccc3OC)ccc21	14	1%	-5	-5%	-3%
CC(=O)c1cc2c(C)c(C(=O)c3ccccc3)oc2cc1O	45*	-13%	79*	-4%	-3%
COc1ccc(CNC(=O)Nc2ccc(C)cc2)cc1	24*	-38%	76*	?	4%
COc1ccc(NS(=O)(=O)c2cc3[nH]c(=O)c(=O)[nH]c3cc2C)cc1OC	·	·	·	5%	·
CCC(=O)Nc1ccc2nc(SCCOc3ccc(C)cc3OC)sc2c1	·	·	·	15%	·
Cc1nc(/N=C(\N)NC(=O)c2ccccc2)nc2ccccc12	50*	-20%	52*	-4%	-7%
COCCCN(C(=S)Nc1ccc(C)cc1Cl)C(C)c1ccncc1 (stereo not drawn)	10	42%	9	6%	-9%
CCCCNC(=S)N/N=C1\C(=O)c2cccc3cccc1c23	1	-27%	-7	-1%	2%
CCCOc1ccc(C(=O)CCNc2cccc(Cl)c2)cc1	25*	-26%	130*	-13%	·
CCOC(=O)Cc1csc(NC(=O)Nc2ccc(C)cc2)n1	27*	-40%	50*	2%	-10%
COc1ccccc1Nc1ncc(-c2cccs2)s1	40*	-37%	108*	?	9%
O=c1c2ccccc2[nH]c(=S)n1-c1ccc2c(c1)OCCO2	45*	-19%	99*	6%	12%
Cc1ccc(-c2nc3ccccc3s2)cc1NC(=S)NC(=O)/C=C/c1ccco1	29*	-30%	63*	5%	6%
Cc1ccc(S(=O)(=O)N2CCOCC2)cc1NC(=O)Cn1nc(C)c([N+](=O)[O-])c1C	·	-24%	·	0%	·
O=C(CN(Cc1ccco1)C(=O)c1ccccc1F)Nc1ccccc1C(F)(F)F	·	-12%	·	?	·
SMILES	CHX counter	AmpC no deterg	Shiga toxin inh	AmpC inh detg	NS1 inh
COc1ccc(-n2nc3cc(C)c(NC(=O)c4ccc(-c5ccc(Cl)cc5)o4)cc3n2)cc1	·	·	·	0%	·
CCCCOc1ccc(/C(N)=N/O)cc1	43*	-16%	82*	?	-6%
CC(=O)Nc1ccn(C2OC(C(COC(C)=O)NC(=O)C(CCCCNC(=O)OCc3ccccc3)NC(=O)OC(C)(C)C)C(OC(C)=O)C2OC(C)=O)c(=O)n1 (stereo not drawn)	6	·	-5	·	·
COc1ccc(C(=O)Nc2nnc(Cc3ccc(OC)c(OC)c3)s2)cc1	11*	5%	20	-8%	-3%
CCOC(=O)c1cnc(-c2ccccc2)nc1C(F)(F)F	52*	-2%	74*	1%	·
CCN1C(=O)[C@H]2[C@H]3CN=C(SC)N3[C@@](Cc3ccccc3)(C(=O)OC)[C@H]2C1=O	·	-3%	·	·	·
COc1ccc(NC(=O)c2ccc(CNS(=O)(=O)c3ccc4c(c3)C(C)(C)C(=O)N4C)cc2)cc1	·	·	·	3%	·
Nc1ccc(Oc2ccc3c(c2)C(=O)N(CC2CCCO2)C3=O)cc1 (stereo not drawn)	42*	-16%	50*	-10%	3%
CCN(CC(=O)Nc1ccc2c(c1)OCCO2)C(=O)/C=C/c1ccccc1	36*	-8%	47	13%	·
CC(=O)Nc1ccc(NC(=O)CSc2nccn2Cc2ccco2)cc1	17*	-20%	60*	-11%	2%
O=C(Nc1ccccc1O)c1csc2c1CCCC2	35*	-31%	98*	-4%	-11%
O=C(Cn1ncc(Cl)c(Cl)c1=O)NC(=O)NC1CCCCC1	·	-19%	·	·	·
O=C(c1ccc2c(c1)N(Cc1ccccc1)CCS2)N1CCCCC1	6	?	16	-10%	-17%
O=C(c1ccc(F)cc1)N1CCCC(c2nc(-c3ccncc3)no2)C1 (stereo not drawn)	·	-12%	·	-4%	·
COc1ccc2ccccc2c1/C=N/Nc1cccc(C(=O)O)c1	72*	-34%	134*	3%	-1%
Cc1ccccc1Nc1nc(NCc2ccco2)c2ccccc2n1	19*	-35%	49	-5%	·
C[C@@H]1NS(=O)(=O)[C@H]2C[C@@H]3C=C[C@]2(O3)[C@H]1OC(=O)Nc1ccc(C(F)(F)F)cc1[N+](=O)[O-]	·	-3%	·	0%	·
CSc1cccc(NC(=O)Nc2ccccc2)c1	34*	-20%	95	8%	-88%
CON(C)C(=O)Nc1ccc(Cl)cc1	12*	-11%	26	0%	-42%
CC(=O)Nc1cccc(C(=O)OCC(=O)Nc2ccc(Cl)cn2)c1	·	-18%	·	-11%	·
O=C(/C=C/c1ccccc1F)c1cccc([N+](=O)[O-])c1	21	-23%	+	-8%	-49%
COc1ccc(NC(=O)c2cccn(CC=C(C)C)c2=O)cc1	40*	37%	58*	?	·
O=[N+]([O-])c1ccc(-c2nc3ccc([N+](=O)[O-])cc3[nH]2)cc1	40*	-32%	96	?	-67%
COC(=O)c1ccc(CNC(=O)Cn2cnc3c(SC)nc(N)nc32)cc1	·	-8%	·	·	·
N#CCSCC(=O)Nc1ccccc1	20*	-2%	28	8%	-2%
CCOC(=O)C1CCCN(c2nc3ccccc3nc2C(C#N)C(=O)OCCOC)C1 (stereo not drawn)	-1	172%	-6	-2%	1%
FC(F)(F)c1nnc2c(Sc3ccccn3)nc3ccccc3n12	23*	-10%	111*	0%	-12%

Bioassay records as filed in PubChem.
